The list is not random: actives were taken first. Their share in the collection is about 9.4%.
Pf growth 48h = Primary qHTS for delayed death inhibitors of the malarial parasite plastid, 48 hour incubation; P. falciparum luciferase growth in erythrocytes, 48 h; Potency, µM (titrated, usually from 28.7 µM), inactives show top-dose activity change, negative = inhibition, hits mostly inhibitors; 310,000 compounds, 5.9% hits; AID 504832, 2011; further: on the % scale 0 is the no-effect control and ±100 the full control effect
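First compound was added to culture medium, then infected red cells at 0.1% parasitemia and 2% hematocrit (final). After incubation at 37 C under 5% CO2, luciferase detection reagent was dispensed and light output recorded.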
SARS PLpro yeast = qHTS of Yeast-based Assay for SARS-CoV PLP; Potency, µM (series often up to 32.9 µM), without a hit: at the top dose activity, positive = growth rescue, most hits filed as activators; AID 485353, 2010; 330,000 compounds, 0.19% hits; S. cerevisiae expressing SARS-CoV PLpro, growth rescue; calls by dose curve; further: 0% is about no effect; nearly all actives have a fitted effect of over 55% in size
Pf growth 96h = Primary qHTS for delayed death inhibitors of the malarial parasite plastid, 96 hour incubation | 320,000 compounds, 6.9% hits | AID 504834, 2011 | Potency, µM (highest dose often 28.7 µM), without a hit: top-dose activity change, negative = inhibition, most hits filed as inhibitors | P. falciparum luciferase reporter growth, 96 h; further: on the % scale 0 is the no-effect control and ±100 the full control effect
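96 h incubation, 37 C, 5% CO2, of luciferase-reporter P. falciparum-infected RBCs (2% hematocrit, 0.05% parasitemia final) with test compounds; endpoint luminescence.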
AMA1 RON2 block = qHTS for Inhibitors of AMA1-RON; Towards Development of Antimalarial Drug Lead: Primary Screen; Plasmodium falciparum AMA1 (3D7) - RON2 peptide interaction; AlphaScreen AMA1-biotinylated RON2 peptide binding; Potency, µM (top dose mostly 58.2 µM), for the others: at the highest dose activity change, negative = inhibition, most hits filed as inhibitors; 360,000 compounds, 0.2% hits; AID 720542, 2013;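 further: 0% = vehicle wells and -100% = peptide control; nearly all actives have a fitted effect of over 45% in size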
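AMA1 (3D7) with his tag at 25 nM final met compounds first, then biotinylated RON2 peptide at 25 nM; detection used donor plus acceptor beads, 10 µg/mL apiece, read by AlphaScreen after 30 min at room temperature.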
Numbers without * were called inactive; ? = inconclusive; / = no result shown. Unless noted, the call rests on the fitted dose curve; in most records, active means well fitted curve in the direction sought with a large enough effect; inconclusive means small, poorly fitted or top-dose-only effect, or another doubt; inactive means no such curve, though single readings can be large; an effect the other way counts as inactive or inconclusive. Potency means the concentration at half of the fitted maximal effect.

SMILES	Pf growth 48h	SARS PLpro yeast	Pf growth 96h	AMA1 RON2 block
CCN(CC)c1c([N+](=O)[O-])c(=O)n(CC)c2ccccc12	13µM*	3%	?	-11%
CCCC(=O)c1cc(F)c(N2CCOCC2)cc1C	18%	-4%	1.3µM*	4%
CCN1CCN(c2ccc(S(=O)(=O)N3CCOCC3)cc2NC(=O)c2ccc(Cl)cc2Cl)CC1	13µM*	1%	?	3%
COc1ccc(-c2nn(-c3ccccc3)cc2C(=O)Nc2cccc(C(=O)O)c2)cc1[N+](=O)[O-]	24%	28%	23%	0%
Cc1ccc(S(=O)(=O)N2CCCC(C(=O)NC3CCCC3)C2)cc1Cl (stereo not drawn)	-23%	-3%	?	1%
CCC1CCCCN1CCCNC(=O)c1c(O)nc2c(C)cccn2c1=O (stereo not drawn)	9%	-1%	-23%	13%
CCCCNC(=O)c1ccc(CS(=O)(=O)c2ccc(C)cc2)o1	22%	0%	36%	0%
CCOC(=O)Cn1cc(/C=N/NC(=O)c2cc3ccccc3o2)c2ccccc21	-18%	1%	10%	1%
O=C(NCC1CCCO1)c1ccc(NC(=O)c2ccc(Br)cc2)cc1 (stereo not drawn)	/	/	/	6%
N#CC1=C(N)Oc2c(ccc3ccccc23)C1c1cccs1 (stereo not drawn)	/	-6%	8.3µM*	83%
C=CCn1c(SCC(=O)NCc2ccc3c(c2)OCO3)nc2scc(-c3ccccc3)c2c1=O	?	3%	?	8%
COCCCNC(=O)CSc1nc2ccccc2c(=O)n1CCCC(=O)NCC1CCCO1 (stereo not drawn)	-8%	-7%	?	10%
O=C(COC(=O)c1ccc(S(=O)(=O)N2CCCC2)cc1)NCCc1ccc(F)cc1	/	-11%	/	-12%
O=C(CN1CCN(c2ccccc2O)CC1)Nc1cc(S(=O)(=O)N2CCCC2)ccc1Cl	4.1µM*	-6%	3.3µM*	15%
CCc1ccc(S(=O)(=O)/N=C2/C=C(Sc3ncn[nH]3)C(=O)c3ccccc32)cc1	2.9µM*	-64%	4.1µM*	11%
COc1ccc(C(=O)Nc2cccc(C(=O)N3CCCCC3)c2)cc1	?	7%	?	0%
O=C(Nc1ccon1)c1ccc(Br)o1	13%	2%	?	-1%
CCC(=O)c1cc2c(cc1NC(=O)c1ccccc1)OCCO2	/	6%	46%	-1%
COc1cccc(-c2noc(N)c2C#N)c1	7.4µM*	-4%	-3%	9%
C=CCc1ccccc1OCC(O)CNC (stereo not drawn)	/	-4%	1.2µM*	-20%
CCN1CCN(S(=O)(=O)c2ccc(Cl)c(C(=O)Nc3cc(Cl)ccc3N3CCOCC3)c2)CC1	?	-5%	13µM*	-12%
Cc1cccc(C(=O)O)c1O	-2%	/	-17%	/
Cc1ccc(NC(=O)CN(C)C(=O)Cc2ccc(Cl)cc2Cl)cc1	?	-3%	?	10%
Cc1ccc(C(=O)OC(C(=O)Nc2ccc(Cl)cc2C(F)(F)F)c2ccccc2)cc1 (stereo not drawn)	?	-10%	-20%	7%
Cc1ccc(Cn2c(SCC(=O)N3CC(=O)Nc4ccccc43)nc3ccccc3c2=O)cc1	?	13%	13µM*	10%
SMILES	Pf growth 48h	SARS PLpro yeast	Pf growth 96h	AMA1 RON2 block
Cc1ccc(S(=O)(=O)c2nc(S(C)(=O)=O)sc2N2CCC(O)CC2)cc1	8%	0%	9.3µM*	-4%
C[N+](C)(C)CC[N+]1(C)Cc2c(Cl)c(Cl)c(Cl)c(Cl)c2C1	-10%	/	0.24µM*	/
CC(=O)Nc1cc2c(cc1C(=O)c1ccc(C)cc1)OCCO2	1%	/	-6%	-4%
O=C(c1ccccc1F)c1cn(Cc2ccc(F)cc2)c2ccccc12	-5%	7%	7.4µM*	-21%
CCc1ccc2c(c1)C1(NN=C(c3ccc(C)cc3)S1)C(=O)N2 (stereo not drawn)	0.41µM*	-116%	?	22%
COC(=O)C1=NN(c2cccc(C)c2)C2C(=O)N(c3ccccc3OC)C(=O)C12 (stereo not drawn)	8%	3%	9%	49%
CSc1ccc(C(=O)N2CCc3ccc(NC(=O)c4ccccn4)cc3C2)cc1	?	-10%	15µM*	18%
CS(=O)(=O)c1nc(S(=O)(=O)c2ccc(Cl)cc2)c(N2CCCCC2)s1	?	-1%	6%	-7%
CC[N+](CC)(CC)CC[C@](O)(c1ccccc1)C1CCCCC1	6.4µM*	/	5.7µM*	/
COc1cc2c3cc1Oc1cc(ccc1O)C[C@@H]1c4c(cc(OC)c(O)c4Oc4ccc(cc4)C[C@@H]3N(C)CC2)CC[N+]1(C)C	-19%	/	?	/
CN1CCc2c(sc3c2c(=O)n(-c2cccc(Cl)c2)c2nncn32)C1	/	/	/	0%
CCCNC(=O)c1onc(CSc2ccc(Cl)cc2)c1C(=O)NCC1CC1	?	-7%	?	63%
CCOC(=O)c1c(N)sc2c1CCC(CC)C2 (stereo not drawn)	/	1%	-12%	0%
CC(C)c1cc(NC(=O)CCl)on1	3.3µM*	16%	?	22%
O=C(c1cc([N+](=O)[O-])ccc1Cl)N1c2ccccc2Sc2ccccc21	7.4µM*	2%	2.1µM*	-10%
CCOc1cccc(-c2cc(C(=O)Nc3ccon3)c3ccccc3n2)c1	2.1µM*	-2%	-18%	-4%
NCCc1ccc(O)c(O)c1	?	1%	?	?
Oc1ccc(CCNc2c3ccccc3nc3ccccc23)cc1O	13µM*	-9%	3.3µM*	?
NC(=O)CC(NC(=O)c1cccc(Br)c1)c1ccc(NC2CCCCCCC2)c([N+](=O)[O-])c1 (stereo not drawn)	-22%	0%	?	-25%
CCCCC(CC)C(=O)Nc1cc(C(=O)NCCC)ccc1N1CCC2(CC1)CC(c1ccccc1)=NO2 (stereo not drawn)	-38%	6%	1.5µM*	-3%
COc1ccc2cc1Oc1ccc(cc1)C[C@H]1c3c(cc(OC)c4c3Oc3c(ccc5c3[C@H](C2)N(C)CC5)O4)CCN1C	/	-6%	/	-25%
CCOC(=O)CSc1snnc1-c1ccccc1	4%	1%	/	5%
C=CCc1ccccc1OCC(O)Cn1ccnc1C (stereo not drawn)	-6%	0%	1.5µM*	15%
CCOC(=O)c1ccc(NC(=S)NN2CCN(C)CC2)cc1	7%	-1%	19%	52%
OCC[N+]12CCC(CC1)C(C(O)(c1ccccc1)c1ccccc1)C2 (stereo not drawn)	?	1%	-38%	-2%

Bioassay records: PubChem, National Center for Advancing Translational Sciences (NCATS)
